# Assay results published in PubChem BioAssay (EPA / NIEHS).
# The source made the active and inactive calls. How the source made its calls: active means hit-call score of the fitted dose curve at least 0.9, where 1 is the maximum; inactive means score below 0.9.
# Experiment: CCTE_Mundy_HCI_Cortical_NOG_NeuriteLength: CCTE's Neurite Outgrowth Assay in rat cortical cells for Neurite Length, Mundy Lab (AID 2284213);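 on AC50: neurites imaged about 48 to 50 h after chemical exposure began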
# Description: CCTE_Mundy_HCI_Cortical_NOG is a multiplexed, cell-based-readout assay that uses rat primary cortical cells with measurements taken at 50.33 hours after chemical dosing in a microplate: 96-well plate.CCTE_Mundy_HCI_Cortical_NOG_NeuriteLength is one of four components of the CCTE_Mundy_HCI_Cortical_NOG assay. It measures neurite outgrowth related to the neurite length using High Content Imaging of fluorescently labelled markers.[…] Using a type of morphology reporter, loss -of-signal activity can be used to understand developmental effects.
# Exposure starts 2 hours post-plating by adding 10 ul of the working solution to 90 ul of media in the wells for a 1/10 dilution. Forty-eight hours after chemical treatment cells are fixed by direct addition of 100 ul of warm (37C) Dulbecco's phosphate buffered saline (DPBS) fixative solution containing 8% paraformaldehyde, 8% sucrose, and 0.1% of 3 mg/ml Hoechst 33342 into each well. Primary antibodies are prepared by dilution in Immunocytochemical Staining Buffer (ISB), 10X Dulbecco's PBS, 0.1% Saponin, 5% Bovine Serum Albumin, 0.5% NaN3 (Sodium Azide) and betaIII-tubulin (rabbit anti-betaIII-tubulin, 1:800) followed by Alexa Fluor-488 secondary (1:500) to label neuronal cell bodies and neurites. A Cellomics ArrayScan VTi HCS Reader is used for automated image acquisition and analysis of neurite outgrowth.
SMILES,outcome,AC50
Nc1cc(Cl)cc(C(=O)O)c1Cl,inactive,
COC(=O)Nc1nc2ccccc2[nH]1,,12.5 µM (active)
[O-][Cl+]O,inactive,
CNC(=O)Oc1cccc2c1OC(C)(C)C2,inactive,
CN(C)[C@@H]1C(=O)C(C(N)=O)=C(O)[C@@]2(O)C(=O)C3=C(O)c4c(O)cccc4[C@@](C)(O)[C@H]3C[C@@H]12,inactive,
CCCCOC(=O)c1ccccc1C(=O)OCc1ccccc1,inactive,
CCC[CH2][Sn]([Cl])([CH2]CCC)[CH2]CCC,,0.0882 µM (active)
COP(=S)(OC)SCN1C(=O)c2ccccc2C1=O,inactive,
OCCOCCO,inactive,
CC(C)(C)C(O)(CCc1ccc(Cl)cc1)Cn1cncn1 (configuration not stated),inactive,
CC(C)COC(=O)c1ccccc1C(=O)OCC(C)C,inactive,
ClC1=C(Cl)C2(Cl)C3C(Cl)C=CC3C1(Cl)C2(Cl)Cl (configuration not stated),,22.5 µM (active)
